Consider one sequence from article PMC7862700, “An all-to-all approach to the identification of sequence-specific readers for epigenetic DNA modifications on cytosine”.

Holding throughout (experiment): DAPPL (digital affinity profiling via proximity ligation, sequencing); 10 mM Tris-HCl pH 7.5, 50 mM NaCl, 1 mM DTT, 4% glycerol, room temperature, 30 min; GST-TFs on glutathione beads, 16-mer random dsDNA library, 0.1% formaldehyde crosslink after washing; high values mean tight binding
The target in assay [1] is T1, FEV (Homo sapiens, UniProt Q99581 1-238).
T1 sequence: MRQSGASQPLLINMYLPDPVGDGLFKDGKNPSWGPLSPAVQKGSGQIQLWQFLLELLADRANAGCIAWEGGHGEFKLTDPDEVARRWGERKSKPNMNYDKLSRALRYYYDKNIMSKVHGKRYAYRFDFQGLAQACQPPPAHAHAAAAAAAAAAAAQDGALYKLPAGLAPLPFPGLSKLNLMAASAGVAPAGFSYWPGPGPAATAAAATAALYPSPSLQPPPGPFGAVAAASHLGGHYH
The conditions noted are these: protein: recombinant; tags: N-terminal GST; dsDNA, one strand shown. In a few lines:
(§1)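 In yeast, human transcription factors were expressed with a GST fusion, then pulled down on glutathione beads and given DNA barcodes. Pooled with a tag-only sample, they were exposed to 200 nmole of a 16-mer random double-stranded DNA library (Tris/NaCl/DTT/glycerol buffer, room temperature, 30 min), washed, crosslinked with 0.1% formaldehyde, proximity-ligated using BsaI/T4 ligase for 1 h at 37 °C, PCR-amplified and read on an Illumina NextSeq500. Each hexamer's frequency of reads for a factor, divided by the matching frequency for the tag-only sample, gives the binding signal.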

For assay [2], the target named is ETV5 (Homo sapiens, UniProt P41161 1-510). The conditions noted are these: protein: recombinant; tags: N-terminal GST; dsDNA, one strand shown. In a few lines: as §1
The target of assay [3] is HSF1 (Homo sapiens, UniProt Q00613 1-529). The following applies: protein: recombinant; tags: N-terminal GST; chain copies: 3; dsDNA, one strand shown. In a few lines:
as §1

The target of assay [4] is T2, SPIC (Homo sapiens, UniProt Q8N5J4 1-248).
T2 sequence: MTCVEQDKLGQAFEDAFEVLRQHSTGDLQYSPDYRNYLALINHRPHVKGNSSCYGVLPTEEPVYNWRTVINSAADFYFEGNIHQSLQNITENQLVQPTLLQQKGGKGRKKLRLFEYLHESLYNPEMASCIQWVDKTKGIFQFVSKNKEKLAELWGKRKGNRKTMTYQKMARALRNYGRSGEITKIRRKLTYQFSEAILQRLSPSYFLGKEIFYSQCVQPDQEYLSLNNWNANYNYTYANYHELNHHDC
The following applies: protein: recombinant; tags: N-terminal GST; dsDNA, one strand shown. In a few lines:
as §1

In assay [5] the target is ELF4 (Homo sapiens, UniProt Q99607 1-663). The following applies: protein: recombinant; tags: N-terminal GST; dsDNA, one strand shown. In a few lines: as §1
The target of assay [6] is T3, ELK4 (Homo sapiens, UniProt P28324-2 1-405).
T3 sequence: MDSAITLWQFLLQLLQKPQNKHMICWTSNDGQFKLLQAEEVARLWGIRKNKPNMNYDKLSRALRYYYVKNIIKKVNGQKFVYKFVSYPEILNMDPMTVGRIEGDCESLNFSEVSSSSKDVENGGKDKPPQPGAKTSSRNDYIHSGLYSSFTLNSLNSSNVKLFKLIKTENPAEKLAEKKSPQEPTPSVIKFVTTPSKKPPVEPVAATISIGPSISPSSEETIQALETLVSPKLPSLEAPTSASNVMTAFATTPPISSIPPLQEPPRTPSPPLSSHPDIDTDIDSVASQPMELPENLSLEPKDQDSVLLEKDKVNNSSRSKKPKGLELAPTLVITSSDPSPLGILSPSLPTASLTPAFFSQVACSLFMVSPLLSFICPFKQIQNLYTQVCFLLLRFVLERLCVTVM
The conditions noted are these: protein: recombinant; tags: N-terminal GST; dsDNA, one strand shown. In a few lines: as §1

Assay [7] addresses T4, ETV2 (Homo sapiens, UniProt O00321 1-342).
T4 sequence: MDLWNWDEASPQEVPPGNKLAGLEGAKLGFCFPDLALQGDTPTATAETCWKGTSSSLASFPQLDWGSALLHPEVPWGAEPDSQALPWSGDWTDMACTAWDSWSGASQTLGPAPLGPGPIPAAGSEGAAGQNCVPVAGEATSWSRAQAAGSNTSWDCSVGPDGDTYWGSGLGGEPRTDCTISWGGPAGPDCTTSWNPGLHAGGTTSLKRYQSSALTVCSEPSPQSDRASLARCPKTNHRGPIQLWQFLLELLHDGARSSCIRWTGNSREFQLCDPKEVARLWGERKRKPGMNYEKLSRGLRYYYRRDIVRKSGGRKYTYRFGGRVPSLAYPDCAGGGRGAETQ
The following applies: protein: recombinant; tags: N-terminal GST; dsDNA, one strand shown. In a few lines: as §1

The target of assay [8] is T5, ELF3 (Homo sapiens, UniProt P78545 1-371).
T5 sequence: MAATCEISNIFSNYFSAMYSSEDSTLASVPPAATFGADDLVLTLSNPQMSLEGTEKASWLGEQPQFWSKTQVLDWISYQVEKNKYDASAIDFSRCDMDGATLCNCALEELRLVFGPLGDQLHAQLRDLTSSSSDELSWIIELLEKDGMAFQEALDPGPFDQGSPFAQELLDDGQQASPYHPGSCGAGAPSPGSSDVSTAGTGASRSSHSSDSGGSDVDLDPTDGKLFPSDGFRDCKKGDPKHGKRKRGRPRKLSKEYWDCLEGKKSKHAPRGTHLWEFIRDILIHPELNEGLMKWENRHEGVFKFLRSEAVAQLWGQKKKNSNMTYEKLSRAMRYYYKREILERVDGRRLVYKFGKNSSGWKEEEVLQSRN
The conditions noted are these: protein: recombinant; tags: N-terminal GST; dsDNA, one strand shown. In a few lines: as §1

The target in assay [9] is CRX (Homo sapiens, UniProt O43186 1-299). The following applies: protein: recombinant; tags: N-terminal GST; dsDNA, one strand shown. In a few lines:
as §1

The target of assay [10] is ETV1 (Homo sapiens, UniProt P50549 1-477). The following applies: protein: recombinant; tags: N-terminal GST; dsDNA, one strand shown. In a few lines:
as §1

In assay [11] the target is T6, ERF (Homo sapiens, UniProt P50548 1-548).
T6 sequence: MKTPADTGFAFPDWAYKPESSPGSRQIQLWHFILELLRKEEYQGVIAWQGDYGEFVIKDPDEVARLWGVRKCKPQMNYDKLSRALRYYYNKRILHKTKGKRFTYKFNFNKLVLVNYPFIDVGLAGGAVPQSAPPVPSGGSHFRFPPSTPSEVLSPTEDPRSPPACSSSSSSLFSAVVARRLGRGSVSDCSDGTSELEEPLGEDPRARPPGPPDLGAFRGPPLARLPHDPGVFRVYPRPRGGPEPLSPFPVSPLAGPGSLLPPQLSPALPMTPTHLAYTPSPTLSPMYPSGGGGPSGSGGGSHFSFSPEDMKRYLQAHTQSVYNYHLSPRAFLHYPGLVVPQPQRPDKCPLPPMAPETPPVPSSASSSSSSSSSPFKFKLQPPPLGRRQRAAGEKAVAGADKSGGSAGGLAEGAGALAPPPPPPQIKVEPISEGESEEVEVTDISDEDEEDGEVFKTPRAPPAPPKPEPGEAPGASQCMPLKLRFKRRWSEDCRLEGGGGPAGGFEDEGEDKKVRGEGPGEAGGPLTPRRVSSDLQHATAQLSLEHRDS
The conditions noted are these: protein: recombinant; tags: N-terminal GST; dsDNA, one strand shown. In a few lines: as §1

Assay [12] deals with T7, ETV3L (Homo sapiens, UniProt Q6ZN32 1-361).
T7 sequence: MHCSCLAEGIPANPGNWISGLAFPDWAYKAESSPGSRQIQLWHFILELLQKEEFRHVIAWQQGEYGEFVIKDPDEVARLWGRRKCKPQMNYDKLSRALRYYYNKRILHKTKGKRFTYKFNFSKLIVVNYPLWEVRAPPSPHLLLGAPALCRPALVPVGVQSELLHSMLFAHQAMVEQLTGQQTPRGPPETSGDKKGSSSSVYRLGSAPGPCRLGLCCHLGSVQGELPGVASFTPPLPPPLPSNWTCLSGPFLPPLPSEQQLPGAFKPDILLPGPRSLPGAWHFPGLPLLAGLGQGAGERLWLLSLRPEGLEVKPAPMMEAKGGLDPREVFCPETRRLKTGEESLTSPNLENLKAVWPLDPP
The following applies: protein: recombinant; tags: N-terminal GST; dsDNA, one strand shown. In a few lines:
as §1

Assay [13] has as its target T8, ETS2 (Homo sapiens, UniProt P15036 1-469).
T8 sequence: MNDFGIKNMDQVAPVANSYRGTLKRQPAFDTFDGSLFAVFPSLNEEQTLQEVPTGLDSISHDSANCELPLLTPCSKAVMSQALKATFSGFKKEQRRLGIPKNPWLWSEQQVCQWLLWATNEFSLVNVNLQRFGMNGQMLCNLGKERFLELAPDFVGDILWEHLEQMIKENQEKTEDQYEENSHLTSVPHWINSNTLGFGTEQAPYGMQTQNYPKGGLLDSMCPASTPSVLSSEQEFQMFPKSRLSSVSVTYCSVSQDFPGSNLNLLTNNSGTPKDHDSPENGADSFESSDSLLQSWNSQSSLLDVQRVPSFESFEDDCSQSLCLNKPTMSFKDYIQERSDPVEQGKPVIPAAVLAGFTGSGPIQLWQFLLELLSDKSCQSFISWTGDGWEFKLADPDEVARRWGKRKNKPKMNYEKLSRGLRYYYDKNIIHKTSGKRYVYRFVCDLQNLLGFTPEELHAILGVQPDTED
The conditions noted are these: protein: recombinant; tags: N-terminal GST; dsDNA, one strand shown. In a few lines:
as §1

For assay [14], the target named is T9, SPDEF (Homo sapiens, UniProt O95238 1-335).
T9 sequence: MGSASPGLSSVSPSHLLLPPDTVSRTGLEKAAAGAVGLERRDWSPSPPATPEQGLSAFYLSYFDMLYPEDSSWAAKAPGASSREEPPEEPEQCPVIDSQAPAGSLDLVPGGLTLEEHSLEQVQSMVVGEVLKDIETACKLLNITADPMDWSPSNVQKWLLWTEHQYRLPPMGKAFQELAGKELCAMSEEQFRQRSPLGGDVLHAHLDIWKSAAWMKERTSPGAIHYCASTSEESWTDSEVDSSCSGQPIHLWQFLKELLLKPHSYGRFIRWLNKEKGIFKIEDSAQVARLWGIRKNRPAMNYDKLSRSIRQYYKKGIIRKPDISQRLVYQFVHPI
The conditions noted are these: protein: recombinant; tags: N-terminal GST; dsDNA, one strand shown. In a few lines:
as §1

The target of assay [15] is T10, ETV7 (Homo sapiens, UniProt Q9Y603 1-341).
T10 sequence: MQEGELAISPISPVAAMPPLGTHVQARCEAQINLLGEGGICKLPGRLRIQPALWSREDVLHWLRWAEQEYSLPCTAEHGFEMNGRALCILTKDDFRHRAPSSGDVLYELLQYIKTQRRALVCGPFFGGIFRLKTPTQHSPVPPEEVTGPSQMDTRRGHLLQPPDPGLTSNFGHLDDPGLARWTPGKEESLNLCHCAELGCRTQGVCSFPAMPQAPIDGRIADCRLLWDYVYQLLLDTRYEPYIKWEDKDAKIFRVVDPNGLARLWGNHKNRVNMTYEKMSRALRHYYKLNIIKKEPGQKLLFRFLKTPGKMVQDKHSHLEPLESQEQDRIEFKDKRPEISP
The following applies: protein: recombinant; tags: N-terminal GST; dsDNA, one strand shown. In a few lines:
as §1

Assay [16] deals with T11, ELF5 (Homo sapiens, UniProt Q9UKW6-2 1-255).
T11 sequence: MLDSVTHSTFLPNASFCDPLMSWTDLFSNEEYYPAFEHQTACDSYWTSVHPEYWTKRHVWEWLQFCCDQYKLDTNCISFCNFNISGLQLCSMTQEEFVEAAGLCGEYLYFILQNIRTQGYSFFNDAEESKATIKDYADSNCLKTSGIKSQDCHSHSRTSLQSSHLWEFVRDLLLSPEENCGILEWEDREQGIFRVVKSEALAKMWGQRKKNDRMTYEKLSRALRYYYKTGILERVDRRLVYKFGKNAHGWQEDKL
The following applies: protein: recombinant; tags: N-terminal GST; dsDNA, one strand shown. In a few lines: as §1

In assay [17] the target is T12, ETV3 (Homo sapiens, UniProt P41162-2 1-143).
T12 sequence: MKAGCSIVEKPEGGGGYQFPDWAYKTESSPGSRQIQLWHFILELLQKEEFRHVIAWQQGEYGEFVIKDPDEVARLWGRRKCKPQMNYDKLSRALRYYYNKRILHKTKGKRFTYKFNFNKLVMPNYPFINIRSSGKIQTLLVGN
The following applies: protein: recombinant; tags: N-terminal GST; dsDNA, one strand shown. In a few lines:
as §1

In assay [18] the target is ETV6 (Homo sapiens, UniProt P41212 1-452). The conditions noted are these: protein: recombinant; tags: N-terminal GST; dsDNA, one strand shown. In a few lines:
as §1

Sequence of ETV5 (P41161 whole entry): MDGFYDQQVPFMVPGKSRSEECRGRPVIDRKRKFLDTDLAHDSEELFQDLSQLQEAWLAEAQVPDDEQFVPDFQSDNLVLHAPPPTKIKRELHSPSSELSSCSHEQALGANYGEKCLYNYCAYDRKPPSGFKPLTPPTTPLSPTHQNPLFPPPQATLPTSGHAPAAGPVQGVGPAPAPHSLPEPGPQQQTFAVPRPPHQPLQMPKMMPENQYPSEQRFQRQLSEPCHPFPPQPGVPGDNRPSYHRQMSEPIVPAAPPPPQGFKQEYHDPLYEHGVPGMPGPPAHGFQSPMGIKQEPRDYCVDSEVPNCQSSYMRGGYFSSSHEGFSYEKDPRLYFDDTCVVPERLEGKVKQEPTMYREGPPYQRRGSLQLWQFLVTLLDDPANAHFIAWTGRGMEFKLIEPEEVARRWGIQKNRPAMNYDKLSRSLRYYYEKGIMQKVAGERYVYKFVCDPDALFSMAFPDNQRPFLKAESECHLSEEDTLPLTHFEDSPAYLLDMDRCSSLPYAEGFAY
Sequence of ETV6 (P41212 whole entry): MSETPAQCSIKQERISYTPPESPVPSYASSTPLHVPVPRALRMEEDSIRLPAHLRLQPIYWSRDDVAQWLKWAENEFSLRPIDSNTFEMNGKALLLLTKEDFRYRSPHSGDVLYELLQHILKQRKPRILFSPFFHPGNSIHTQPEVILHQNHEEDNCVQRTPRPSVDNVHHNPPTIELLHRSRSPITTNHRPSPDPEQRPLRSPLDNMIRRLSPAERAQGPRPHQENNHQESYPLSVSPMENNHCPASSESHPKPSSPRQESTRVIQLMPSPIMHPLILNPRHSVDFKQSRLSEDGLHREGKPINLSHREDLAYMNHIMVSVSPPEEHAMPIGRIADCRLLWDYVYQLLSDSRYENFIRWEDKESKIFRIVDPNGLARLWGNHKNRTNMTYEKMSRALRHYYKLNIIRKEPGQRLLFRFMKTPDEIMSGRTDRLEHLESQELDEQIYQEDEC
Sequence of CRX (O43186 whole entry): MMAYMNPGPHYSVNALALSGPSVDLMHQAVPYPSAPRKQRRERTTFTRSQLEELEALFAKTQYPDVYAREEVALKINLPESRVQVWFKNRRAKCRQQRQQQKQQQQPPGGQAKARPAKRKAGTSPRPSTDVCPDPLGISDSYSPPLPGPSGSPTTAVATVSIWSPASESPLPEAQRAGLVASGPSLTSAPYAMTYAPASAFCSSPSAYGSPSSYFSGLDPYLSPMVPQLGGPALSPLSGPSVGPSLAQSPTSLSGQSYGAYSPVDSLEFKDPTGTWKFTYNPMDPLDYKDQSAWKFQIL
Sequence of HSF1 (Q00613 whole entry): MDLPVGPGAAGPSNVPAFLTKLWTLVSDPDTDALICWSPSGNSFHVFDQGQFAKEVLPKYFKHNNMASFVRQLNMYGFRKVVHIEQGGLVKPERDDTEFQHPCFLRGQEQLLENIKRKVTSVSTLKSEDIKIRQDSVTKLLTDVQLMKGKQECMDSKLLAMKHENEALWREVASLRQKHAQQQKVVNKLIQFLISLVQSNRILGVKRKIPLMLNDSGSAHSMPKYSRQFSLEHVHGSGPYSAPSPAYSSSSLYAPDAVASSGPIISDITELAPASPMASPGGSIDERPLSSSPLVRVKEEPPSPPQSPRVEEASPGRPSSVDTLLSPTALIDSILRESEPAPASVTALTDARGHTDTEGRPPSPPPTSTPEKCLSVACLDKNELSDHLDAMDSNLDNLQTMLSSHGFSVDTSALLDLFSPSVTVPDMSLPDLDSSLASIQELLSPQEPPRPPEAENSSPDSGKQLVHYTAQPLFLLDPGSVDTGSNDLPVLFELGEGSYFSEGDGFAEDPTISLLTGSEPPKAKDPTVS
Sequence of ETV1 (P50549 whole entry): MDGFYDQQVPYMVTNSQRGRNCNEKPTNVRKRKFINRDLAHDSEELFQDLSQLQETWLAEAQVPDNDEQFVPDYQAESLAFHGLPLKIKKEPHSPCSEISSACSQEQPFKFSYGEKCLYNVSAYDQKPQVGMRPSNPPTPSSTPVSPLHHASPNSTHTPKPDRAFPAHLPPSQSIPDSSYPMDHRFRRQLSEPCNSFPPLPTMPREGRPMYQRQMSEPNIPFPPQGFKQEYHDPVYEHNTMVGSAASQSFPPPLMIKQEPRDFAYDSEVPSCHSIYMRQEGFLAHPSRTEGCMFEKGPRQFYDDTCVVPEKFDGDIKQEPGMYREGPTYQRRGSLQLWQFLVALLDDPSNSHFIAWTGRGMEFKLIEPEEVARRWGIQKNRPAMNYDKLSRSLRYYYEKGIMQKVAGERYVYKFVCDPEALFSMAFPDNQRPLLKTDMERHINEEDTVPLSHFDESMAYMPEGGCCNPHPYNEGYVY
Sequence of ELF4 (Q99607 whole entry): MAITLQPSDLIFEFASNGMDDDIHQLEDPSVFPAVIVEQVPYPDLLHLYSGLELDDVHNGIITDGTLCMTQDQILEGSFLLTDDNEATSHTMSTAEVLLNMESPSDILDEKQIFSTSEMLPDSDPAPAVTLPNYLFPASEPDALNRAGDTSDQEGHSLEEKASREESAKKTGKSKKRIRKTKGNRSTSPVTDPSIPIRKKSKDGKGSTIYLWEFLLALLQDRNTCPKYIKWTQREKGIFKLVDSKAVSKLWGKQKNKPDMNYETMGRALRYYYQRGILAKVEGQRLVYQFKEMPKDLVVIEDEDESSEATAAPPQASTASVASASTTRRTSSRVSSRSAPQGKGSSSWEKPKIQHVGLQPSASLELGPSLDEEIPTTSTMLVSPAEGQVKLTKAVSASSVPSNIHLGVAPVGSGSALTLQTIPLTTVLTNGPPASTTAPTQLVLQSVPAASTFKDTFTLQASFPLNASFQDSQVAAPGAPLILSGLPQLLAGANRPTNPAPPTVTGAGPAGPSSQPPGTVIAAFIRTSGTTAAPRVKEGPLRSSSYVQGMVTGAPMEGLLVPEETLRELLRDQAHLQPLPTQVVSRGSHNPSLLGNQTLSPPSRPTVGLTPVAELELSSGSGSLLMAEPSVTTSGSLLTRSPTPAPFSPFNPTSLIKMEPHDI

Regarding TATGGG, the binding signal in assay [1] was 1.13 fold enrichment (6-mer frequency, TF over GST control); in assay [2], 1.18 fold enrichment (6-mer frequency, TF over GST control); in [3], 1.1 fold enrichment (6-mer frequency, TF over GST control); in [4], 1.32 fold enrichment (6-mer frequency, TF over GST control); in [5], 1.18 fold enrichment (6-mer frequency, TF over GST control); in [6], 1.14 fold enrichment (6-mer frequency, TF over GST control). For the same sequence, the binding signal in [7] is 1.11 fold enrichment (6-mer frequency, TF over GST control); in [8], 1.18 fold enrichment (6-mer frequency, TF over GST control); in assay [9], 1.36 fold enrichment (6-mer frequency, TF over GST control); in assay [10], 1.2 fold enrichment (6-mer frequency, TF over GST control); in assay [11], 1.19 fold enrichment (6-mer frequency, TF over GST control); in assay [12], 1.13 fold enrichment (6-mer frequency, TF over GST control). Besides, the binding signal in assay [13] is 1.15 fold enrichment (6-mer frequency, TF over GST control); in assay [14], 1.14 fold enrichment (6-mer frequency, TF over GST control); in assay [15], 1.24 fold enrichment (6-mer frequency, TF over GST control); in assay [16], 1.16 fold enrichment (6-mer frequency, TF over GST control); in assay [17], 1.17 fold enrichment (6-mer frequency, TF over GST control); in [18], 1.34 fold enrichment (6-mer frequency, TF over GST control).
